Data on five molecules can be found in PubChem BioAssay.

The nature of assay [1]: binders of probe aFSTL3 on microarray, primary screen, stem cell growth factor project, biochemical, small-molecule microarray, fluorescence 635/667 (AID 1064).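 Further: measures binding of the biotinylated anti-FSTL3 antibody to printed compounds.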 The following applies: higher = more signal.
The nature of assay [2]: binders from COS7 lysate, DM2A8 probe, primary screen, torsin A project, cell lysate, small-molecule microarray, fluorescence 635/667 (AID 1065). The following applies: higher = more signal, COS7 lysate expressing mutant human TOR1A.
Assay [3] is described as follows: binders of probe aFGF2 on microarray, primary screen, stem cell growth factor project, biochemical, small-molecule microarray, fluorescence 635/667 (AID 1067).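 Further: measures binding of biotinylated aFGF2 protein to printed compounds on slides; z-score merges feature fluorescence and signal-to-noise across triplicate slides.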 The following applies: higher = more signal.
Assay [4] in a line: binders of probe aFGF10 on microarray, primary screen, stem cell growth factor project, biochemical, small-molecule microarray, fluorescence 635/667 (AID 1071).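 Further: score merges 667 nm spot intensity and signal to noise from triplicate slides.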 The following applies: higher = more signal.
Assay [5] concerns the target Neurogenic locus notch homolog protein 2 (Homo sapiens) (UniProt Q04721). The assay can be described thus: Notch2 binders on small-molecule microarrays, primary screen, biochemical, small-molecule microarray, 635 nm fluorescence, stem cell growth factors (AID 1073). The following applies: Notch2 binding, higher = more signal.
The target in assay [6] is Pro-neuregulin-1, membrane-bound isoform (Homo sapiens) (UniProt Q02297). In words: NRG1 binders on small-molecule microarrays, primary screen, psychiatric disease protein project, biochemical, small-molecule microarray, fluorescence 635/667 (AID 1075).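 Further: score combines 667 nm spot fluorescence with signal to noise.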 Conditions: NRG1 binding, 635 nm fluorescence, higher = more signal.
Assay [7] deals with Neuregulin-1 EGF-like domain. In words: binders of neuregulin-1 EGF-like domain, primary screen, biochemical, small-molecule microarray, 635 nm fluorescence (AID 1081).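 Further: binding of the protein to compounds printed on small-molecule microarray slides.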 The following applies: small-molecule microarray binding, higher = more signal.
Assay [8] can be described thus: FRG1 promoter luciferase signal modulators, primary screen, FRG1 inhibition for FSHD, cell-based, C2C12 myotubes, firefly/Renilla luciferase, luminescence (AID 1084). Conditions: higher = more signal, called active from +8 up or from −8 down.
Assay [9] is described as follows: binders of probe aFST on microarray, primary screen, stem cell growth factor project, biochemical, small-molecule microarray, fluorescence 635/667 (AID 1086).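 Further: score merges 667 nm fluorescence with signal-to-noise of each printed compound spot.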 The following applies: higher = more signal.
The nature of assay [10]: binders of probe aHhip on microarray, primary screen, stem cell growth factor project, biochemical, small-molecule microarray, fluorescence 635/667 (AID 1087).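 Further: score merges spot fluorescence at 667nm with spot signal to noise ratio.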 Conditions: higher = more signal.
The test system of assay [11] is PRMT1 (protein arginine N-methyltransferase 1). In words: PRMT1 binders on small-molecule microarrays, primary screen, biochemical, small-molecule microarray, 635 nm fluorescence (AID 1088).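 Further: binding of Prmt1 protein to compounds spotted on small-molecule microarray slides.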 Conditions: small-molecule microarray binding, higher = more signal.
The nature of assay [12]: yeast growth modulation, basal conditions, primary screen, YJM789 clinical isolate, OD600, 24 h (AID 1089).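 Further: growth of clinical yeast isolate S. cerevisiae YJM 789 seeded 1000 cells per well; test concentration not given here.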 The following applies: S. cerevisiae YJM789 growth, higher = more signal, called active from +8 up or from −8 down.
The nature of assay [13]: fission yeast growth modulation, primary screen, strain 972, OD600, 24 h, no modulator (AID 1090).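 Further: basal condition with compound alone and no growth modifier present; test concentration not given here.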 The following applies: S. pombe 972 growth, higher = more signal, called active from +8 up or from −8 down.
The nature of assay [14]: S. cerevisiae growth modulation with rapamycin, primary screen, strain BY4716, OD600, 96 h (AID 1091). Further: test concentration not given here. Conditions: higher = more signal, called active from +8 up or from −8 down.
Assay [15] concerns the target Torsin-1A-interacting protein 2 (Homo sapiens) (UniProt Q8NFQ8). In words: LULL1 binders on small-molecule microarray, primary screen, cell lysate, human LULL1 lysate, 635/667 nm fluorescence (AID 1092).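 Further: probe is lysate of COS7 cells overexpressing human LULL1; score merges per-feature 667 nm fluorescence with signal-to-noise.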 Conditions: hLULL1 lysate binding, 635 nm fluorescence, higher = more signal.
Assay [16] in a line: E. coli growth modulation, two-sided OD650, primary screen, E. coli filamentation project, strain DRC41, 24 h (AID 1093).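 Further: MC1000 strain lacking acrAB efflux and sulA so SOS filamentation is blocked; test concentration not given here.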 Conditions: OD650, 24 h, higher = more signal, called active from +8 up or from −8 down.
The nature of assay [17]: small-molecule microarray binders of probe aLefty2, primary screen, biochemical, biotinylated probe, 635/667 nm fluorescence (AID 1094).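 Further: score merges spot fluorescence near 667 nm with spot signal-to-noise ratio.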 Conditions: higher = more signal.
The test system of assay [18] is Noggin (protein binding on small-molecule microarray). In words: Noggin binders on small-molecule microarray, primary screen, biochemical, 635/667 nm fluorescence (AID 1095).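 Further: score merges 667 nm feature fluorescence with signal to noise over triplicate slides.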 The following applies: 635 nm fluorescence, higher = more signal.
Assay [19] has as its target Neurogenic locus notch homolog protein 3 (Homo sapiens) (UniProt Q9UM47). The assay can be described thus: NOTCH3 binders on small-molecule microarray, primary screen, biochemical, 635/667 nm fluorescence (AID 1096). Conditions: NOTCH3 binding, 635 nm fluorescence, higher = more signal.
A short description of assay [20]: small-molecule microarray binders of probe aEGFR, primary screen, biochemical, biotinylated probe, 635/667 nm fluorescence (AID 1097).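 Further: probe is a biotinylated anti-EGFR antibody binding compounds printed on slides; score combines fluorescence near 667 nm and signal to noise of each spot.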 The following applies: higher = more signal.

Calls of active or inactive are those of the source.

Chain of Pro-neuregulin-1, membrane-bound isoform (Homo sapiens) (Q02297 whole entry, looked up, the tested form may be a part, canonical isoform): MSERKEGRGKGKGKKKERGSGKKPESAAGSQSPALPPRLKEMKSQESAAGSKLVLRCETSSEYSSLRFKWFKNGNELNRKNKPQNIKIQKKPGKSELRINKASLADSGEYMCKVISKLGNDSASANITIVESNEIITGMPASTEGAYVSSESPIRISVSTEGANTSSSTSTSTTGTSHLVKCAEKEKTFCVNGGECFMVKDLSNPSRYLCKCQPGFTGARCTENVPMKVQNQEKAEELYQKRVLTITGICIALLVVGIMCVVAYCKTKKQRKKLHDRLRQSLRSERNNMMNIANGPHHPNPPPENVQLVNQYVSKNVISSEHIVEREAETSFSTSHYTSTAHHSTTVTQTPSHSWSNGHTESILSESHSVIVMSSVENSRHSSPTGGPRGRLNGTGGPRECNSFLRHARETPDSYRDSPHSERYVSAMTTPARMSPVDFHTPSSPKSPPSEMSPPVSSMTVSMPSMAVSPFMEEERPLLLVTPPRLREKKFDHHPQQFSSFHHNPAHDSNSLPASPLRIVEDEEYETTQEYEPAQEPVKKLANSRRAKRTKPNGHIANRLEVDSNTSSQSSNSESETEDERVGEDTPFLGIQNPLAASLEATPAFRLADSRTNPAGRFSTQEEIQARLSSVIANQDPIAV
Chain of Torsin-1A-interacting protein 2 (Homo sapiens) (Q8NFQ8 whole entry, looked up): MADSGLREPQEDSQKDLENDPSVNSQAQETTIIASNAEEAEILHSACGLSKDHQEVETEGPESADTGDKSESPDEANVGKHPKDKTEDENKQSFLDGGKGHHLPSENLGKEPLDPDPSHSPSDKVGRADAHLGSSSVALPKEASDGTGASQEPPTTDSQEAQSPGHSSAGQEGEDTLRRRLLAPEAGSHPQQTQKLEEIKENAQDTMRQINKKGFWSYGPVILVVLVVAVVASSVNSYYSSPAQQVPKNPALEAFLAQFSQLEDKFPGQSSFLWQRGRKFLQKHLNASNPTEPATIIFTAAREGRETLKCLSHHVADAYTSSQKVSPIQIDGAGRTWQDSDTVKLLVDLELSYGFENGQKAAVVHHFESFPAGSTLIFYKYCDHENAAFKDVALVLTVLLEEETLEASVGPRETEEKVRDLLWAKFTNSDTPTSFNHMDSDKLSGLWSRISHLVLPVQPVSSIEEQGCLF
Chain of Neurogenic locus notch homolog protein 2 (Homo sapiens) (Q04721 whole entry, looked up, canonical isoform): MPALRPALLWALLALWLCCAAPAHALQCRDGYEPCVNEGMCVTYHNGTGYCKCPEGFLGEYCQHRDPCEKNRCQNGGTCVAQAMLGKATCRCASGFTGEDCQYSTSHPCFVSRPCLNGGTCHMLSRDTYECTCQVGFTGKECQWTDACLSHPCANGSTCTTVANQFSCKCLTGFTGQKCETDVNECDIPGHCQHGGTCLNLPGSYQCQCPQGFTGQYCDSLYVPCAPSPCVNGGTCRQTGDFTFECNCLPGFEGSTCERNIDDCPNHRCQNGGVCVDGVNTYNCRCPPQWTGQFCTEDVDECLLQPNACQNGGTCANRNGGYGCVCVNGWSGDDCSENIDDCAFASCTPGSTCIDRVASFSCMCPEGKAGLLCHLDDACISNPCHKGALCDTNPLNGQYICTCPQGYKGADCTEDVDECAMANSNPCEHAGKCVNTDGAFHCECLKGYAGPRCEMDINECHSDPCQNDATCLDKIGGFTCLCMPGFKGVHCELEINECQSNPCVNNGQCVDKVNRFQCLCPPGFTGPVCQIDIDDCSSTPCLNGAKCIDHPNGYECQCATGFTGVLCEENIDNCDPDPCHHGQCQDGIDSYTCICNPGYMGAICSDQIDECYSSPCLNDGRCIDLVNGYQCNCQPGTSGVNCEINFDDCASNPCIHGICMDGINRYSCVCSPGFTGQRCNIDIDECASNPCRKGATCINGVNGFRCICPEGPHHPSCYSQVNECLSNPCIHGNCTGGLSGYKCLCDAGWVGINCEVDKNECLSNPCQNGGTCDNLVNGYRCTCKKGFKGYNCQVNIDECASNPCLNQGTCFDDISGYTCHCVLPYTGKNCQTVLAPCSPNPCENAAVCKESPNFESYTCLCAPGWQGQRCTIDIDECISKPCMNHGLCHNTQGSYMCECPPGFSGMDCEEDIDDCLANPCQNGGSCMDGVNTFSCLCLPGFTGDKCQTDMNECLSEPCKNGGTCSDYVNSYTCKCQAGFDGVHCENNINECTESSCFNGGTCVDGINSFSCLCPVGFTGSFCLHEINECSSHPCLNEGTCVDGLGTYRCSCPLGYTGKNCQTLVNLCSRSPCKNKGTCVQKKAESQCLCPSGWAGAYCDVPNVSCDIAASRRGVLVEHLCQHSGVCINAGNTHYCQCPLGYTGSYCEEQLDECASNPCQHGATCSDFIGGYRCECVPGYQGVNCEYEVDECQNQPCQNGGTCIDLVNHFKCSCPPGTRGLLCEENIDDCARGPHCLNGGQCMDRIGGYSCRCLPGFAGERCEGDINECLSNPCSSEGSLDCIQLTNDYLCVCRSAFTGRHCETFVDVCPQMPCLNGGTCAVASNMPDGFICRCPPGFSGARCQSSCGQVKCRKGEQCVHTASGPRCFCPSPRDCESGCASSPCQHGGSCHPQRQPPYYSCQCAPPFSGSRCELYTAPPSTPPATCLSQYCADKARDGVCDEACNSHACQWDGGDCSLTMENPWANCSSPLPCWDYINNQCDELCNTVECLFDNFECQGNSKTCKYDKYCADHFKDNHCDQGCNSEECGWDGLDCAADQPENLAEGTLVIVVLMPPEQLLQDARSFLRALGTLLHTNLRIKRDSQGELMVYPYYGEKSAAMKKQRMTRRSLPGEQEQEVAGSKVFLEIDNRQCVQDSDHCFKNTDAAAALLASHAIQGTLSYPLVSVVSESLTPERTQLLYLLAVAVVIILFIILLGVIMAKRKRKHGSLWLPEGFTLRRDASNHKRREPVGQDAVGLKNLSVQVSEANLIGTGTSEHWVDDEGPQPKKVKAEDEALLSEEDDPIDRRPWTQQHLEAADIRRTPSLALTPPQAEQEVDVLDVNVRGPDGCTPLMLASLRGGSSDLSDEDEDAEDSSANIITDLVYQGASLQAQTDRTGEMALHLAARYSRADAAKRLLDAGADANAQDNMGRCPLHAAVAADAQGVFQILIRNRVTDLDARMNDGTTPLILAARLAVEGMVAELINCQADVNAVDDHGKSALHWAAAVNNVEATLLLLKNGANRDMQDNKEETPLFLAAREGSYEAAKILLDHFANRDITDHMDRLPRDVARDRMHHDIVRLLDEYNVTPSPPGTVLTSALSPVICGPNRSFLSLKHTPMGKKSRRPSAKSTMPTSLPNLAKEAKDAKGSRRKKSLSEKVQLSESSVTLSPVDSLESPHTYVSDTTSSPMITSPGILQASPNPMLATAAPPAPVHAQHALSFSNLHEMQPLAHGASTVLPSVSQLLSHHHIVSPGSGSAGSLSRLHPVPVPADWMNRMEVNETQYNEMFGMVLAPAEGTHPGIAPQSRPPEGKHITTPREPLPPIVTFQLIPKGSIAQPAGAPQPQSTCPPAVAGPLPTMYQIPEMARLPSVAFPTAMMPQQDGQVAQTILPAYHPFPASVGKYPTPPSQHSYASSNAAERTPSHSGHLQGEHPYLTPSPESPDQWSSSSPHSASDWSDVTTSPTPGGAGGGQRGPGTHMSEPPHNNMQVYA

In the case of `COCCOC(=O)N1C(=O)[C@@]2(c3ccccc31)[C@H](c1ccccc1OCCO)N1[C@H](c3ccccc3)[C@H](c3ccccc3)OC(=O)[C@H]1[C@@H]2C(=O)N1CCc2cc(OC)c(OC)cc2C1`, the composite z-score in [1] stood at 0.184; in assay [2], 0.124; in assay [3] it was 0.071; in [4] it was 0.336; in assay [5] it was 0.403; in [6], 0.982. Also, the composite z-score in assay [7] is 1.25; in [9], 0.356; in assay [10], 0.28; in assay [11], 1.52; in [15], 2.01; in assay [17], 0.0706. In addition, the composite z-score came out at 1.34 in [18], 1.04 in [19] and 0.0556 in [20]. Besides, the z-score in [8] was -1.61 (inactive); in [12], 2.11 (inactive); in [13] it was 1.99 (inactive); in assay [14], 6.86 (inactive); in [16], 0.344 (inactive).
On to `CN1C(=O)C2C=CC(C(O)C3CCCCC3)N(N(c3ccccc3)c3ccccc3)C2C1=O` (stereo not given), for which the composite z-score in [1] is 1.61; in assay [2], -0.277; in assay [3], 0.182; in assay [4], -0.122; in assay [5], -0.112; in assay [6], 1.12. The composite z-score was 0.659 in assay [7]; 0.236 in assay [9]; -0.183 in assay [10]; 0.102 in assay [11]; 2.5 in assay [15]; 0.368 in [17]. The results for the composite z-score in assay [18], in assay [19] and in assay [20] were -0.539, -0.396 and 0.114, respectively. Also, the z-score is -0.158 (inactive) in assay [8]; 0.345 (inactive) in assay [12]; 1.25 (inactive) in assay [13]; 0.4 (inactive) in assay [14]; -0.989 (inactive) in [16].
Take `CN1C(=O)C2C=CC(C(O)c3ccc(F)cc3)N(N3CCCCC3)C2C1=O` (stereo not given): the composite z-score in [1] turned out to be 1.1; in [2], 1.72; in assay [3] it was 0.344; in assay [4], 0.139; in [5] it was 1.44; in [6], 1.17. Further, the composite z-score in [7] worked out at 1.19; in [9], 0.713; in [10] it was 0.0274; in assay [11], 1.07; in assay [15], 2.78; in assay [17], 0.682. In addition, the composite z-score is -0.513 in [18], 0.721 in assay [19] and 0.204 in [20]. For the same molecule, the z-score was 0.532 (inactive) in assay [8]; 1.15 (inactive) in [12]; 1.27 (inactive) in [13]; 2.06 (inactive) in [14]; -1.17 (inactive) in assay [16].
As to `COc1ccc(CCNC(=O)[C@@H]2c3ccccc3C(=O)N(Cc3ccccc3)[C@H]2c2ccc(CO)cc2)cc1`, the composite z-score in assay [1] was 0.262; in assay [2] it was 1.24; in assay [3], -0.0866; in [4], -0.101; in assay [5], -0.117; in assay [6] it was -0.0744. The composite z-score came to 1.2 in [7]; 0.0887 in [9]; 3.74 in [10]; 1.55 in assay [11]; 3.23 in assay [15]; 0.06 in assay [17]. In addition, the composite z-score is 0.107 in assay [18], 0.233 in assay [19] and -0.0978 in assay [20]. For the same molecule, the z-score in [8] was -2.26 (inactive); in assay [12] it was -1.34 (inactive); in assay [13] it was -0.586 (inactive); in assay [14] it was -0.332 (inactive); in [16], 1.95 (inactive).
On to `Cc1cc(C)c(C(O)C2C=CC3C(=O)N(c4ccccc4)C(=O)C3N2Nc2ccccc2)c(C)c1` (stereo not given), for which the composite z-score was found to be 0.175 in assay [1]; 0.668 in [2]; 0.216 in assay [3]; 1.08 in [4]; 1.56 in assay [5]; 1.99 in assay [6]. In addition, the composite z-score in assay [7] is 1.22; in [9], 1.25; in [10], -0.189; in assay [11], 1.56; in assay [15] it was 3.47; in assay [17], 0.506. The composite z-score in assay [18] amounted to 0.0982; in [19], 1.05; in assay [20], 0.178. Also, the z-score was 0.423 (inactive) in [8]; 0.839 (inactive) in assay [12]; 0.483 (inactive) in [13]; 0.0441 (inactive) in [14]; -1.02 (inactive) in assay [16].
